The record followed here is PubChem BioAssay.

In the test the target is Neurogenic locus notch homolog protein 2 (Homo sapiens) (UniProt Q04721). Description: Notch2 binders on small-molecule microarrays, primary screen, biochemical, small-molecule microarray, 635 nm fluorescence, stem cell growth factors (AID 1073). The conditions noted are these: Notch2 binding, higher = more signal.
Chain of Neurogenic locus notch homolog protein 2 (Homo sapiens) (Q04721 whole entry, looked up): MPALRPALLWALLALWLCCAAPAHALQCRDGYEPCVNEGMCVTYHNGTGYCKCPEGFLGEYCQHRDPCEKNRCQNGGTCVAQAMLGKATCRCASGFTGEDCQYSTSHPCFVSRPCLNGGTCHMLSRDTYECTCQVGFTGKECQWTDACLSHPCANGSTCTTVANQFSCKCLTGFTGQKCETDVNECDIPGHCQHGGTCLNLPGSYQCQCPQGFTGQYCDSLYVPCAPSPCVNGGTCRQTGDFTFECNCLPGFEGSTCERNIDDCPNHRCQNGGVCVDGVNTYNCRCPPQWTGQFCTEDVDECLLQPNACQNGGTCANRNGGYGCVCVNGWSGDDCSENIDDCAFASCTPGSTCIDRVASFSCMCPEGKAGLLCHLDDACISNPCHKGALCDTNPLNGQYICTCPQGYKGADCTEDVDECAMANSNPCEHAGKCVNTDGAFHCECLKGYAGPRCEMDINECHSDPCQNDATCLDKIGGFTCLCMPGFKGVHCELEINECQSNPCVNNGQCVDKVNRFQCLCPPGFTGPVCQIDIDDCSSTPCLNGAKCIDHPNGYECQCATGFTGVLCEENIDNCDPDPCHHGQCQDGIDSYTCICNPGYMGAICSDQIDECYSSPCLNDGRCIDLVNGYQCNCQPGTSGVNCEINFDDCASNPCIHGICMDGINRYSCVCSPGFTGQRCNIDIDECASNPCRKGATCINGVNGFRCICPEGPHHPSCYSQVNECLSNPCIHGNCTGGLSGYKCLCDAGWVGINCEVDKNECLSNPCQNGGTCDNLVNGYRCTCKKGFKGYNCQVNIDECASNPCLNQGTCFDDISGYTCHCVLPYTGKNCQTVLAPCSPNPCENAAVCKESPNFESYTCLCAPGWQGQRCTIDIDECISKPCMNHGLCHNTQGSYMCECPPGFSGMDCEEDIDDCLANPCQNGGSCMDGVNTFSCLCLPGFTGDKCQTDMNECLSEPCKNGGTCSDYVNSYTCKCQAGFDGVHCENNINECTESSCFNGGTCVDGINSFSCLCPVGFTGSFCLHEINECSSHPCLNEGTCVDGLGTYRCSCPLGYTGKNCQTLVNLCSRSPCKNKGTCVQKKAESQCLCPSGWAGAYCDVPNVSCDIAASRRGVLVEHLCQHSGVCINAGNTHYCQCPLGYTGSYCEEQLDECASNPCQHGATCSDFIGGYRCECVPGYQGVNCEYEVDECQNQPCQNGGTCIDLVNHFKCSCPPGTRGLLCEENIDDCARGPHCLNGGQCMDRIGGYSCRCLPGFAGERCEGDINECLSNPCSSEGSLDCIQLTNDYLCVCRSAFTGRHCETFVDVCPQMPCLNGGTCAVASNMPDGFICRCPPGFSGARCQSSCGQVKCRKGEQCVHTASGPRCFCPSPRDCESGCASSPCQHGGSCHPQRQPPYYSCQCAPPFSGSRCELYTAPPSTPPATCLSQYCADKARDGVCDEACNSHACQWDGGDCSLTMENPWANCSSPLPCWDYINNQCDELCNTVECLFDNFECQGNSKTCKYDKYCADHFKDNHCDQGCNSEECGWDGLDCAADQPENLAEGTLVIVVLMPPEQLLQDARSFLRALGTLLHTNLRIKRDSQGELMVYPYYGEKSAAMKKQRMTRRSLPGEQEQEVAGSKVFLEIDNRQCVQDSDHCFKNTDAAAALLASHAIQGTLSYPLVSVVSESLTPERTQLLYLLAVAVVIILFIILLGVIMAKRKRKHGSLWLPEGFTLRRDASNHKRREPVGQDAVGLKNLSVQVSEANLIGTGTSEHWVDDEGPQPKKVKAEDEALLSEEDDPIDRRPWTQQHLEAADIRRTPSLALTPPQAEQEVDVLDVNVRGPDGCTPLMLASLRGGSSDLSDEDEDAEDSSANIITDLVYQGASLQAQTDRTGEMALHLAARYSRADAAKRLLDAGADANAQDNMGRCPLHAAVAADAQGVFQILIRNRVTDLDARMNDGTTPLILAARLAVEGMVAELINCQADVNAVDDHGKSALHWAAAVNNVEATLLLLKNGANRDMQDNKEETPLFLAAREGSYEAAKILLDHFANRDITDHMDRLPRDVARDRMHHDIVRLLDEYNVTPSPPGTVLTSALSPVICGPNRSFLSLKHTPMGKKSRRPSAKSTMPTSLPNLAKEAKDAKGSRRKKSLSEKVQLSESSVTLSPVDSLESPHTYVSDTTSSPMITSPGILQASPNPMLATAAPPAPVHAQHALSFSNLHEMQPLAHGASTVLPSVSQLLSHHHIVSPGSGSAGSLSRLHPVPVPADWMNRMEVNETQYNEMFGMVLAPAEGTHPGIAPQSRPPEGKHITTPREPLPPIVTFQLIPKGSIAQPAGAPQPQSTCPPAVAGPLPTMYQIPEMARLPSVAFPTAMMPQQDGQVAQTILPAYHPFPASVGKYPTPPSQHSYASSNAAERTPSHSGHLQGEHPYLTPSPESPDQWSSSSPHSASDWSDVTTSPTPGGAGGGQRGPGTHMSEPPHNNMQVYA
For the molecule `C=C(COC)C(=O)CC[C@H](OC(=O)c1ccccc1-c1ccccc1C(=O)O)c1cccc(OCCO)c1`, the composite z-score was 0.0421. To `COC(=O)C(CC#Cc1ccc2c(c1)[C@]1(C(=O)N2)[C@H](C(=O)N2CCCCCCC2)[C@H]2C(=O)O[C@H](c3ccccc3)[C@H](c3ccccc3)N2[C@@H]1c1ccc(O)cc1)C(=O)OC` belongs -1.07; to `CCCC[C@H]1OB(O)C[C@H]2C1=C(COC)C[C@H]1C(=O)N(Cc3ccccc3)C(=O)[C@H]12`, 0.908. The value for `COCCOC(=O)N1C(=O)[C@@]2(c3cc(C#CCCO)ccc31)[C@H](C(=O)N1CCCCCCC1)[C@H]1C(=O)O[C@H](c3ccccc3)[C@H](c3ccccc3)N1[C@@H]2c1ccc(O)cc1` was 1.15. The molecule `Cc1ccc(S[C@]2(C(=O)O)CC(=O)N(Cc3ccccc3)[C@@H]2c2ccc(CO)cc2)cc1` displayed a composite z-score of 0.0203. The value for `COCCOC(=O)N1C(=O)[C@@]2(c3cc(C#CCNC(N)=O)ccc31)[C@H](c1ccc(OCCO)cc1)N1[C@H](c3ccccc3)[C@H](c3ccccc3)OC(=O)[C@H]1[C@@H]2C(=O)Nc1nc2ccccc2s1` was -0.97; that for `C=CC[C@@]12N=C(c3ccc(OCCCO)cc3)O[C@@H]1c1ccccc1CN(Cc1ccccc1)C2=O` was 0.477. The value for `O=C(NCC(O)CO)[C@]1(Cc2ccccc2)N=C(c2ccc(OCCCO)cc2)O[C@@H]1c1ccccc1` (some centres undefined) was 0.271; that for `C=CCNC(=O)[C@H]1[C@@H]2C(=O)O[C@@H](c3ccccc3)[C@@H](c3ccccc3)N2[C@@H](c2ccccc2OCCO)[C@]12C(=O)N(C(=O)OCCOC)c1ccc(C#CCNC(N)=O)cc12` was 0.284.
